Measured values: the supplement of paper PMC11732987, “Enantioselective OTUD7B fragment discovery through chemoproteomics screening and high-throughput optimisation” (Communications Chemistry, 2025)

Tests used:
Test in all cases: log2 ratio of Biotin-Ahx-Ub-VS probe labelling (fragment/DMSO); higher = less target engagement (more negative = stronger competition), active = hit call of the paper (q ≤ 0.05, log2 ratio ≤ -1)
Details in all cases: compound concentration: 200 uM; treatment time: 3 h
USP19 = target: T1, USP19 (UniProt O94966)
T1 sequence (whole entry): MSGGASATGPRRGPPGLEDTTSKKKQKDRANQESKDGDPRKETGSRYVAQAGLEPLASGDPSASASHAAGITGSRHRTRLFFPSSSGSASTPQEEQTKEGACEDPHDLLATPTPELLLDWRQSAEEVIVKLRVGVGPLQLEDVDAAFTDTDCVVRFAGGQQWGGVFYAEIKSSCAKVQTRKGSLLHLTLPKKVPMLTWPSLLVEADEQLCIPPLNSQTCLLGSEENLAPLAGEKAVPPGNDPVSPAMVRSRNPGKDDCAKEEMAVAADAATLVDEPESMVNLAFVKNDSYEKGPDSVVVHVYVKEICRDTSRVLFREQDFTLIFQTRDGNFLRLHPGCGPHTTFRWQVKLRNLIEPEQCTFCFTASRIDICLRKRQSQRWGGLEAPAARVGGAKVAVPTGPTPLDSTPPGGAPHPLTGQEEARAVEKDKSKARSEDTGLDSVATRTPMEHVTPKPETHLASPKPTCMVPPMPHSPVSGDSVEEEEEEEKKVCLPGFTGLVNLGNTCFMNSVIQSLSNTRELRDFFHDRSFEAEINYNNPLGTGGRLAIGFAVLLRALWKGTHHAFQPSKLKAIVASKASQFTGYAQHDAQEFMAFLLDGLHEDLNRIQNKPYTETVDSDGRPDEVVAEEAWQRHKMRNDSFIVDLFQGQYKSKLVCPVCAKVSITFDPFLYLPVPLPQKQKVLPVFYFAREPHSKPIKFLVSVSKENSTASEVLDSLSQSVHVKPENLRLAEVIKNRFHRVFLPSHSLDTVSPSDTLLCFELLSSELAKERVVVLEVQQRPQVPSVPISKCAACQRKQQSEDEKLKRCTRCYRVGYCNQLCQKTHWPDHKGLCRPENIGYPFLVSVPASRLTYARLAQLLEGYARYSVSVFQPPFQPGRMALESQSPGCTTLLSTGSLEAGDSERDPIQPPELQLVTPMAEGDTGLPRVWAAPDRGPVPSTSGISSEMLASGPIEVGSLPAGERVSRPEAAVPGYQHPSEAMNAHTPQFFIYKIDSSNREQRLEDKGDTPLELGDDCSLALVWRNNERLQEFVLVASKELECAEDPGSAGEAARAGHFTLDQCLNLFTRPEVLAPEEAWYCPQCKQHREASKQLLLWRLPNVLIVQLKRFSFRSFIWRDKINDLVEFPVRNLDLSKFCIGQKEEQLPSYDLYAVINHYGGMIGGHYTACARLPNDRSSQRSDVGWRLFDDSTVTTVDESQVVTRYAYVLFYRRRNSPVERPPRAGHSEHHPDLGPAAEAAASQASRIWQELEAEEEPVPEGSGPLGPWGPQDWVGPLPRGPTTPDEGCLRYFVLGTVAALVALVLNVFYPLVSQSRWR
Summary of the method: (§1)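 Each value is an average log2 ratio of fragment to vehicle, tested by unpaired t-test. The underlying Spectronaut label-free quantities were global-median-normalised, and only proteins with ≥2 unique peptides were included. Triplicate HEK293T lysate samples (495 µg) were exposed to fragment at 200 µM or vehicle for 3 h, then to Biotin-Ahx-Ub-VS at 0.5 µM final for 1 h, before NeutrAvidin enrichment of labelled DUBs, LysC and trypsin digestion, and diaPASEF LC-MS/MS.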

USP22 = target: T2, USP22 (UniProt Q9UPT9)
T2 sequence (whole entry): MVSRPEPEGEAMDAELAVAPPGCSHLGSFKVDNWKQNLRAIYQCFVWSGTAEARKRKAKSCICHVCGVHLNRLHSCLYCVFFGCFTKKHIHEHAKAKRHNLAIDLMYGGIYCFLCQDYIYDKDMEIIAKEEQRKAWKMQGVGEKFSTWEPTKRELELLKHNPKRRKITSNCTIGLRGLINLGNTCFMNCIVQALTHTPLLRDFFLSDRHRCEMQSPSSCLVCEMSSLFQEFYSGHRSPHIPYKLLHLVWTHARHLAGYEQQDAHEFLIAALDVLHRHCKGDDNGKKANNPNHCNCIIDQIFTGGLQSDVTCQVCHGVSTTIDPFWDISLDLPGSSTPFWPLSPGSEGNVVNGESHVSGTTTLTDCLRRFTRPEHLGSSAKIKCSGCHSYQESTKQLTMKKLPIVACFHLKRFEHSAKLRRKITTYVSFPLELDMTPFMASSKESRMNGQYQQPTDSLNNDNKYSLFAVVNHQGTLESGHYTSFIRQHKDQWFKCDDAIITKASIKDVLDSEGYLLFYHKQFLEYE
Summary of the method: as §1

USP24 = USP24 (UniProt Q9UPU5)
Summary of the method: as §1

USP25 = target: T3, USP25 (UniProt Q9UHP3)
T3 sequence (whole entry): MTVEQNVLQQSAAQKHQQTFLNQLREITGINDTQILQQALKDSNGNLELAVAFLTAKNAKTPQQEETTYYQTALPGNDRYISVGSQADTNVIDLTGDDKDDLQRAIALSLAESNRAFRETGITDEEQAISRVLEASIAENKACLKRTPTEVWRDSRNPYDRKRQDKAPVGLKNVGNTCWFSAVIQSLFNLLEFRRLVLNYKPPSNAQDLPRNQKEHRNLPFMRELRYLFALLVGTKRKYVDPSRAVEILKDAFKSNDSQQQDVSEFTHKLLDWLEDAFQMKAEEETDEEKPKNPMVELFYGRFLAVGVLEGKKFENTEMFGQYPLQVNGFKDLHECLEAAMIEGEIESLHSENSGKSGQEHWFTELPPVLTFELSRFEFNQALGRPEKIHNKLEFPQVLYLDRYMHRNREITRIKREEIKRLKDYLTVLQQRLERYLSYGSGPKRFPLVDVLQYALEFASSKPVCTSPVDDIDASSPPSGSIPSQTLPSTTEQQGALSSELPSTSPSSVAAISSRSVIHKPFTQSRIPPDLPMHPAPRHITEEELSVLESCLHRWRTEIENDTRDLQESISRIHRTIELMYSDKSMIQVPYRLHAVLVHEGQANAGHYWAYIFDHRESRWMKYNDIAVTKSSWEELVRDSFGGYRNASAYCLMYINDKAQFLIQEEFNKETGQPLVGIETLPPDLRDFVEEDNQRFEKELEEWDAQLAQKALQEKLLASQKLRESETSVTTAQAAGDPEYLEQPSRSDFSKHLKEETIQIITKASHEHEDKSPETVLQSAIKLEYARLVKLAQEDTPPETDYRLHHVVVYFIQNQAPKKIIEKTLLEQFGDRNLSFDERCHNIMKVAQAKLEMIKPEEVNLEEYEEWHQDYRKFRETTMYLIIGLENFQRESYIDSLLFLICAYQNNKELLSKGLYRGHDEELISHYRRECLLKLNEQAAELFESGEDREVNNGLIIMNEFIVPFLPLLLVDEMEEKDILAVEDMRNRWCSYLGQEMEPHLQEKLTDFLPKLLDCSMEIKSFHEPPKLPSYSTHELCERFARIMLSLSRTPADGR
Summary of the method: as §1

USP28 = target: T4, USP28 (UniProt Q96RU2)
T4 sequence (whole entry): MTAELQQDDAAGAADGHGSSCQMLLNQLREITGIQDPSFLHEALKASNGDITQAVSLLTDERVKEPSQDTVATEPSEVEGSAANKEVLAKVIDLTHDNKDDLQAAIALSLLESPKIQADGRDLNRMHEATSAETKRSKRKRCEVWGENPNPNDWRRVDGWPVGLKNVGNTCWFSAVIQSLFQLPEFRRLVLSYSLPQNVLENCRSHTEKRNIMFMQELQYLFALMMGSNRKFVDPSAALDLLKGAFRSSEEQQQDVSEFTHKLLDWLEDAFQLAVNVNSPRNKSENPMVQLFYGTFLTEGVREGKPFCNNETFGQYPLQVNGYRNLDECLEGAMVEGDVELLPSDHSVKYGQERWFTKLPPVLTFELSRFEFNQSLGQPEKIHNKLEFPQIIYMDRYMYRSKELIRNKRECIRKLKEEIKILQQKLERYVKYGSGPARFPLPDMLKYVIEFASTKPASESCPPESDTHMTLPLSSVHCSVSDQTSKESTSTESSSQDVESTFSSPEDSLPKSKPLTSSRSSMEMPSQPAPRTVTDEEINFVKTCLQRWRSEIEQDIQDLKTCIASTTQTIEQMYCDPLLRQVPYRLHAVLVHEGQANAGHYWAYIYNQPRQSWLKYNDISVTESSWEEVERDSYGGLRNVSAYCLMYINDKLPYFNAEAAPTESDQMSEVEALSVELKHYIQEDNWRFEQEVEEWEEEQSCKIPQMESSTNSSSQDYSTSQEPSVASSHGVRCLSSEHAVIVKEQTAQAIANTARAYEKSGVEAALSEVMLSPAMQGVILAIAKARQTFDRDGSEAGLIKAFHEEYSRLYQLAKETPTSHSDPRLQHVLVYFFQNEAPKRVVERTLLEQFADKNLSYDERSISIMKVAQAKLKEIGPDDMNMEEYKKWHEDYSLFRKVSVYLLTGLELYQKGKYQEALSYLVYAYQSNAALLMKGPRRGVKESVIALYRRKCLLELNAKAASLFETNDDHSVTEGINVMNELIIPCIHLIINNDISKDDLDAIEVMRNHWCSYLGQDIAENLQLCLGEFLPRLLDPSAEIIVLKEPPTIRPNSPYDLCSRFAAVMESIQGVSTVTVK
Summary of the method: as §1

Measured: log2 ratio of Biotin-Ahx-Ub-VS probe labelling

Sequence of USP24 (Q9UPU5 whole entry): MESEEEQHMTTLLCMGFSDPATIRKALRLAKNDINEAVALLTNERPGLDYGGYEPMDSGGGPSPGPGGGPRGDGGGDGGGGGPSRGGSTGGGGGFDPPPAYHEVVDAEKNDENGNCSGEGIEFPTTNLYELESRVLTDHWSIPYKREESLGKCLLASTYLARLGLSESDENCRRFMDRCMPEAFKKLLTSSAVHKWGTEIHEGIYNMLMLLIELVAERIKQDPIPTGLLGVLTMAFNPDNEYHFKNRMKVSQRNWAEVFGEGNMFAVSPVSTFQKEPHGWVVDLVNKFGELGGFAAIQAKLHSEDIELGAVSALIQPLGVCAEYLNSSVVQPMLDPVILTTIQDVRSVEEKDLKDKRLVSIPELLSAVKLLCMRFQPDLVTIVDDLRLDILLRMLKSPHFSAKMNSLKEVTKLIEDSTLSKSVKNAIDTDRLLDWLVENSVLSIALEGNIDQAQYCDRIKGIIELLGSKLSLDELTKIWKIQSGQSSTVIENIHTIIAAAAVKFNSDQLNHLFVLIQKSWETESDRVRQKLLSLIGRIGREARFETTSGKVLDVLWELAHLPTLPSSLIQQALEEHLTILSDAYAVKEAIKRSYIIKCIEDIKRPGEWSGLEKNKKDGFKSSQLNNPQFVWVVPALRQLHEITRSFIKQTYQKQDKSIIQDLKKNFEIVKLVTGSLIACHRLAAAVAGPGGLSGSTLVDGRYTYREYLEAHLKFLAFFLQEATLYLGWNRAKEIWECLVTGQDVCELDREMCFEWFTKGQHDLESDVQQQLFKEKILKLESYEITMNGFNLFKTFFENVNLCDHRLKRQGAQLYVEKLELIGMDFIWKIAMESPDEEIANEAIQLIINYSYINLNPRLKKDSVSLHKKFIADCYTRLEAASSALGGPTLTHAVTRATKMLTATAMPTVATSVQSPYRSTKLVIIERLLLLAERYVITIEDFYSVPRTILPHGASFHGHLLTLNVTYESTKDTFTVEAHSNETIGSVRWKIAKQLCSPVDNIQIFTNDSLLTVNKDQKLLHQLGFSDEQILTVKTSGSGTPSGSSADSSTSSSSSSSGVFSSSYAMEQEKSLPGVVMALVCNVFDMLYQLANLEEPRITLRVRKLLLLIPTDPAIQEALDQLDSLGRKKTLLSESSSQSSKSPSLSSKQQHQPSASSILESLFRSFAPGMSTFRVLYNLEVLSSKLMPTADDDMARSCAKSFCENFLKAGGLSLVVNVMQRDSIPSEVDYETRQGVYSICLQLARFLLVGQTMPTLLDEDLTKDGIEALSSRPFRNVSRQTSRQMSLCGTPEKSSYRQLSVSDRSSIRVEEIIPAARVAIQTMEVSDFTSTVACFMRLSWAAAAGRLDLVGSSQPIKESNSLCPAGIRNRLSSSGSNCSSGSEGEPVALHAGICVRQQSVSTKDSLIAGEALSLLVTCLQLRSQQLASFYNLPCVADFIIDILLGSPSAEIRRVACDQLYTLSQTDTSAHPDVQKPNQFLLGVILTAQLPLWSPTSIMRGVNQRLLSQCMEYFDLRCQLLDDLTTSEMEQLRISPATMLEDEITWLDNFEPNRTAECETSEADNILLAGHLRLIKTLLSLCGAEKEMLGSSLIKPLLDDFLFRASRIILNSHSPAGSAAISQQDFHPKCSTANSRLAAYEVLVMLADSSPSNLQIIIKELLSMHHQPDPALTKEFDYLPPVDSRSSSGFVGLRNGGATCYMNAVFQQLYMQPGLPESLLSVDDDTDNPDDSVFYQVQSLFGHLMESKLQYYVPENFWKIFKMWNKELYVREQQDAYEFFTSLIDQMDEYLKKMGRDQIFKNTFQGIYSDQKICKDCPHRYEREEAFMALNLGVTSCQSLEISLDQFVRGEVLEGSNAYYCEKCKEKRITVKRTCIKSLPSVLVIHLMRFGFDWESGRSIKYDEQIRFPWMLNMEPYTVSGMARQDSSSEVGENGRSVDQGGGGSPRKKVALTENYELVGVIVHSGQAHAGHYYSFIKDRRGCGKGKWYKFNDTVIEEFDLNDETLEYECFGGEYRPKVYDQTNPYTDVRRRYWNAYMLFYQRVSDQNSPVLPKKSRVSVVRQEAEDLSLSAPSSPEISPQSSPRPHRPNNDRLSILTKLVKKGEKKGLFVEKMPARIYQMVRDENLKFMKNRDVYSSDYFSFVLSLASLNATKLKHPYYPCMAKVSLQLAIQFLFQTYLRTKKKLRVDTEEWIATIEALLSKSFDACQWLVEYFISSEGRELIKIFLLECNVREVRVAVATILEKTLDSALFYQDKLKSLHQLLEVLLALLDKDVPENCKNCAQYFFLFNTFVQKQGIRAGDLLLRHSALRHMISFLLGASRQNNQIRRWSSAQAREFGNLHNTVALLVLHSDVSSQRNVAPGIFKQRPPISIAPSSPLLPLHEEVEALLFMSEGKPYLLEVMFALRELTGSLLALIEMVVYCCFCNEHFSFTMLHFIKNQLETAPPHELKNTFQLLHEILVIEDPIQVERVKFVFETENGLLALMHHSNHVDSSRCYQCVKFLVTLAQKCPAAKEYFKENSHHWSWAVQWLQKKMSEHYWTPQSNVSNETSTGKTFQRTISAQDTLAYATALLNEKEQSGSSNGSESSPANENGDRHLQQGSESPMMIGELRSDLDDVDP

COc1ccc(CN(C)C(=O)CCl)cc1
inactive: USP19 -0.211 | USP22 -0.227 | USP24 -0.564 | USP25 -0.245 | USP28 -0.499
